Experimental data published in PubChem BioAssay AID1159580 (chemical genetic matrix, 2015).
The campaign covered roughly 5,500 compounds. About 2,000 (36%) were called active. About 18% were inconclusive and are not listed. Cut-off read from the data, not from the text of the source: active = normalized growth mostly below about 0.91 (no sharp cut-off); inconclusive = no clear call, values can overlap the other calls; inactive = mostly above about 0.92. The list shows a part of the results.

Experiment: chemical genetic growth profiling, strain panel (AID 1159580);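 note: tested at 20 µM; growth read once vehicle control cultures reached saturation at 30 °C; 1 = growth at the plate median or of vehicle wells; lower values mean less growth of the strain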
Conditions: growth OD

Measured: normalized growth

N#CC(O[C@@H]1O[C@H](CO[C@@H]2O[C@H](CO)[C@@H](O)[C@H](O)[C@H]2O)[C@@H](O)[C@H](O)[C@H]1O)c1ccccc1 (some centres not stated)
inactive: S. cerevisiae deletion strains, locus YJR043C, strain POL32, active compounds read low 1.01 | S. cerevisiae deletion strains, locus YJR066W, strain TOR1, active compounds read low 0.921 | S. cerevisiae deletion strains, locus YJR075W, strain HOC1, active compounds read low 0.999 | S. cerevisiae deletion strains, locus YKL009W, strain mrt4, active compounds read low 0.99 | S. cerevisiae deletion strains, locus YKL068W, active compounds read low 0.991 | S. cerevisiae deletion strains, locus YKL085W, strain MDH1 (second series), active compounds read low 0.987 | S. cerevisiae deletion strains, locus YKL085W, strain MDH1, active compounds read low 0.987 | S. cerevisiae deletion strains, locus YKL160W, strain elf1, active compounds read low 0.983 | S. cerevisiae deletion strains, locus YKR001C, strain vps1, active compounds read low 0.988 | S. cerevisiae deletion strains, locus YKR026C, strain gcn3, active compounds read low 0.977 | S. cerevisiae deletion strains, locus YKR091W, strain srl3, active compounds read low 0.979 | S. cerevisiae deletion strains, locus YLL001W, strain dnm1, active compounds read low 0.984 | S. cerevisiae deletion strains, locus YLL026W, active compounds read low 0.981 | S. cerevisiae deletion strains, locus YLL041C, strain sdh2, active compounds read low 0.991 | S. cerevisiae deletion strains, locus YLR027C, strain aat2, active compounds read low 0.987 | S. cerevisiae deletion strains, locus YLR039C, strain RIC1, active compounds read low 1.01 | S. cerevisiae deletion strains, locus YLR058C, strain SHM2, active compounds read low 1.01 | S. cerevisiae deletion strains, locus YLR102C, strain apc9, active compounds read low 0.983 | S. cerevisiae deletion strains, locus YLR113W, strain HOG1, active compounds read low 1.03 | S. cerevisiae deletion strains, locus YLR221C, strain rsa3, active compounds read low 0.976 | S. cerevisiae deletion strains, locus YLR258W, strain gsy2, active compounds read low 0.982 | S. cerevisiae deletion strains, locus YLR262C, strain YPT6 (second series), active compounds read low 0.991 | S. cerevisiae deletion strains, locus YLR262C, strain YPT6, active compounds read low 1.04 | S. cerevisiae deletion strains, locus YLR268W, strain sec22, active compounds read low 0.972 | S. cerevisiae deletion strains, locus YLR320W, strain mms22, active compounds read low 0.968 | S. cerevisiae deletion strains, locus YLR330W, strain CHS5, active compounds read low 1.01 | S. cerevisiae deletion strains, locus YLR342W, strain FKS1 (second series), active compounds read low 1.03 | S. cerevisiae deletion strains, locus YLR342W, strain FKS1, active compounds read low 0.967 | S. cerevisiae deletion strains, locus YLR357W, strain rsc2, active compounds read low 0.948 | S. cerevisiae deletion strains, locus YLR370C, strain arc18, active compounds read low 0.991 | S. cerevisiae deletion strains, locus YLR371W, strain rom2, active compounds read low 1.01 | S. cerevisiae deletion strains, locus YLR384C, strain iki3, active compounds read low 0.96 | S. cerevisiae deletion strains, locus YLR418C, strain cdc73, active compounds read low 1.02 | S. cerevisiae deletion strains, locus YML016C, strain PPZ1, active compounds read low 0.986 | S. cerevisiae deletion strains, locus YML032C, strain rad52, active compounds read low 1.01 | S. cerevisiae deletion strains, locus YML120C, strain ndi1, active compounds read low 0.991 | S. cerevisiae deletion strains, locus YML124C, strain tub3, active compounds read low 0.999 | S. cerevisiae deletion strains, locus YMR058W, strain fet3, active compounds read low 0.989 | S. cerevisiae deletion strains, locus YMR078C, strain ctf18, active compounds read low 1 | S. cerevisiae deletion strains, locus YMR125W, strain sto1, active compounds read low 0.965 | S. cerevisiae deletion strains, locus YMR129W, active compounds read low 0.985 | S. cerevisiae deletion strains, locus YMR205C, strain PFK2, active compounds read low 0.985 | S. cerevisiae deletion strains, locus YMR223W, strain ubp8, active compounds read low 1.01 | S. cerevisiae deletion strains, locus YMR231W, strain pep5, active compounds read low 0.964 | S. cerevisiae deletion strains, locus YMR307W, strain GAS1, active compounds read low 1.01 | S. cerevisiae deletion strains, locus YNL067W, strain RPL9B, active compounds read low 1.03 | S. cerevisiae deletion strains, locus YNL071W, strain lat1, active compounds read low 0.98 | S. cerevisiae deletion strains, locus YNL183C, strain NPR1, active compounds read low 0.976 | S. cerevisiae deletion strains, locus YNL209W, strain ssb2, active compounds read low 0.984 | S. cerevisiae deletion strains, locus YNL233W, strain BNI4, active compounds read low 1.04 | S. cerevisiae deletion strains, locus YNL248C, strain rpa49, active compounds read low 0.983 | S. cerevisiae deletion strains, locus YNL250W, strain rad50, active compounds read low 0.969 | S. cerevisiae deletion strains, locus YNL271C, strain bni1, active compounds read low 0.986 | S. cerevisiae deletion strains, locus YNL298W, strain CLA4, active compounds read low 0.996 | S. cerevisiae deletion strains, locus YNL307C, strain MCK1, active compounds read low 0.991 | S. cerevisiae deletion strains, locus YNL322C, strain KRE1 (second series), active compounds read low 0.977 | S. cerevisiae deletion strains, locus YNR049C, strain mso1, active compounds read low 0.984 | S. cerevisiae deletion strains, locus YNR052C, strain pop2, active compounds read low 0.989 | S. cerevisiae deletion strains, locus YOL006C, strain TOP1, active compounds read low 1.05 | S. cerevisiae deletion strains, locus YOL012C, strain htz1 1.19 | S. cerevisiae deletion strains, locus YOL147C, strain pex11, active compounds read low 0.989 | S. cerevisiae deletion strains, locus YOR001W, strain rrp6, active compounds read low 0.946 | S. cerevisiae deletion strains, locus YOR061W, strain CKA2, active compounds read low 0.993 | S. cerevisiae deletion strains, locus YOR069W, strain VPS5, active compounds read low 0.993 | S. cerevisiae deletion strains, locus YOR070C, strain gyp1, active compounds read low 0.967 | S. cerevisiae deletion strains, locus YOR080W, strain dia2, active compounds read low 0.966 | S. cerevisiae deletion strains, locus YOR083W, strain WHI5, active compounds read low 0.976 | S. cerevisiae deletion strains, locus YOR106W, strain vam3, active compounds read low 0.989 | S. cerevisiae deletion strains, locus YOR136W, strain idh2, active compounds read low 0.994 | S. cerevisiae deletion strains, locus YOR144C, strain elg1, active compounds read low 0.99 | S. cerevisiae deletion strains, locus YOR184W, strain ser1, active compounds read low 1.04 | S. cerevisiae deletion strains, locus YOR231W, strain MKK1, active compounds read low 0.974 | S. cerevisiae deletion strains, locus YOR265W, strain rbl2, active compounds read low 0.981 | S. cerevisiae deletion strains, locus YOR270C, strain vph1, active compounds read low 0.98 | S. cerevisiae deletion strains, locus YOR290C, strain snf2, active compounds read low 0.988 | S. cerevisiae deletion strains, locus YOR316C, strain cot1, active compounds read low 0.985 | S. cerevisiae deletion strains, locus YPL051W, strain arl3, active compounds read low 0.98 | S. cerevisiae deletion strains, locus YPL078C, strain atp4, active compounds read low 0.984 | S. cerevisiae deletion strains, locus YPL106C, strain sse1, active compounds read low 0.972 | S. cerevisiae deletion strains, locus YPL240C, strain hsp82, active compounds read low 0.985 | S. cerevisiae deletion strains, locus YPL256C, strain CLN2, active compounds read low 0.969 | S. cerevisiae deletion strains, locus YPR119W, strain clb2, active compounds read low 1.01 | S. cerevisiae deletion strains, locus YPR141C, strain kar3, active compounds read low 0.981 | S. cerevisiae deletion strains, locus YPR163C, strain tif3, active compounds read low 0.992 | S. cerevisiae deletion strains, locus YPR167C, strain met16, active compounds read low 0.973 | S. cerevisiae deletion strains, strain wtn01, active compounds read low 0.984 | S. cerevisiae strains, strain wild type, active compounds read low 1.02
